Bioassay records as filed in PubChem BioAssay.
An excerpt weighted towards active compounds, which were near 4.4% of everything screened.
p53ts 32C kill: qHTS Screen for Compounds that Selectively Target Cancer Cells with p53 Mutations: Cytotoxicity of p53ts Cells at the Permissive Temperature. H1299-p53A138V at 32C, ATP luminescence viability, 24 h. Potency, µM (highest dose often 46.1 µM), inactives show at the top dose activity change, negative = cytotoxicity, usual class: cytotoxic. actives 0.93% (n = 130,000);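 further: 0% = DMSO and -100% = full killing by reference compound; nearly all actives have a fitted effect of over 55% in size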
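Viability by ATPlite luminescence after 24 h compound treatment (up to 46 uM) at the permissive 32C. Cells are H1299 carrying p53 A138V. Scale runs from DMSO basal to 100 uM tamoxifen as full kill; AC50 from Hill fits.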
12-hLO inh: qHTS Assay for Inhibitors of 12-hLO (12-human lipoxygenase) | Polyunsaturated fatty acid lipoxygenase ALOX12 (Homo sapiens), P18054 | Potency, µM (series often up to 57.1 µM), for the others: at the highest dose activity change, negative = inhibition, actives largely listed as inhibitors | purified 12-hLO, xylenol orange hydroperoxide absorbance | actives 0.12% (n = 150,000); further: nearly all actives have a fitted effect of over 55% in size
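150 nM 12hLO, 25 mM Hepes pH 7.0 + 0.01% Triton X-100; cpd preinc 15 min RT; 40 uM arachidonic acid, 30 min RT; Fe-XO 30 min; A573/A405 ratio as read-out.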
HPGD block: qHTS Assay for Inhibitors of HPGD (15-Hydroxyprostaglandin Dehydrogenase). AID 894, 2007. purified HPGD, NADH fluorescence kinetic, PGE2 substrate. Potency, µM, for the others: top-dose activity change, negative = inhibition, usual class: inhibitors. actives 4.3% (n = 150,000); active means well fitted inhibition curve with a large enough effect, not every such curve was filed as active; inconclusive means small, poorly fitted or top-dose-only effect, or another doubt; inactive means no such curve, though single readings can be large or run the other way
Target sequence (P15428 whole entry, looked up): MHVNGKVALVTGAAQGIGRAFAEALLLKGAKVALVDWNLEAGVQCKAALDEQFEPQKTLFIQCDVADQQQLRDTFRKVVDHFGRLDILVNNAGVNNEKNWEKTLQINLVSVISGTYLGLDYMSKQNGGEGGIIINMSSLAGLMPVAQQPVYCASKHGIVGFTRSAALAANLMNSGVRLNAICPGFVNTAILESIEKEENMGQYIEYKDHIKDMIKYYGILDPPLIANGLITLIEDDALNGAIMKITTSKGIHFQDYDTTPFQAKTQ
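NADH formation kinetics: reaction with 30 uM PGE2 and 1 mM NAD+ (final), 20 nM enzyme, Tris-HCl pH 8 with Tween 20, after 15 min compound preincubation at room temperature. Fluorescence change, last versus first of five reads.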
p53ts 39C kill: qHTS Screen for Compounds that Selectively Target Cancer Cells with p53 Mutations: Cytotoxicity of p53ts Cells at the Nonpermissive Temperature; AID 902, 2007; actives 1.5% (n = 130,000); Potency, µM (highest dose often 46.1 µM), inactives show top-dose activity change, negative = cell killing, actives largely listed as cytotoxic; H1299-p53A138V viability at 39C, ATP luminescence, 24 h; further: nearly all actives have a fitted effect of over 55% in size
* marks the source's active call; other numbers are inactive results; ? = inconclusive; · = not tested or not shown; [ ] = another dose, or the depositor's remark. Unless noted, the call rests on the fitted dose curve; in most records, active means well fitted curve in the direction sought with a large enough effect; inconclusive means small, poorly fitted or top-dose-only effect, or another doubt; inactive means no such curve, though single readings can be large; an effect the other way counts as inactive or inconclusive. Unless noted, on the % scale 0 is the no-effect control and ±100 the full control effect; potency means the concentration at half of the fitted maximal effect.

SMILES	p53ts 32C kill	12-hLO inh	HPGD block	p53ts 39C kill
CC1(C)C(=O)NC2=C1C(=O)C(=O)c1ccccc12	1.3µM*	-13%	-11%	1µM*
CCOC(=O)C1CCN(c2c(NCc3ccc(C(=O)O)cc3)c(=O)c2=O)CC1	7%	·	·	2%
COCc1cc(C)nc(SCC(=O)c2ccc(O)c(O)c2)c1C#N	-1%	-22%	16µM*	-17%
CC(C)(C)OC(=O)N1CCC(C(=O)N2CCOCC2)CC1	·	-3%	-4%	·
Fc1ccc(Nc2nc3nonc3nc2Nc2cccc(C(F)(F)F)c2)cc1	?	·	·	13µM*
CCCS(=O)(=O)N1CCCC(C(=O)NCCOC)C1 (stereo not drawn)	2%	·	·	-30%
COc1cccc(C(C2=C(O)CC(C)(C)CC2=O)C2C(=O)CC(C)(C)CC2=O)c1 (stereo not drawn)	·	2%	-5%	·
CC(C)(C)OC(=O)[C@H](C1N[C@@H](C(=O)O)C(C)(C)S1)N1C(=O)c2ccccc2C1=O (stereo partly drawn)	·	·	-1%	·
CCCN(CCC)CC(O)Cn1cc(/C=C/C(=O)c2ccc(OC)cc2)c2ccccc21 (stereo not drawn)	?	·	·	10µM*
Cc1cccc(-n2cc(C#N)c(=O)[nH]c2=O)n1	·	1%	-3%	·
CSc1cccc(-n2c(C)cc(C(N)=O)c2C)c1	-4%	3%	4.5µM*	-5%
CN(C)c1ccnc(NCc2ccccc2)c1C#N	-2%	-3%	14µM*	-9%
COC(=O)CN1C(=O)CSc2ccc(S(=O)(=O)Nc3ccc(Cl)cc3C)cc21	5%	·	·	-4%
Cc1ccc(CNC(=O)c2ccc(CSCc3ccc(Cl)cc3)o2)cc1	17%	·	·	-30%
FC(F)C(F)(F)C(F)(F)C(F)(F)c1cc(-c2ccccc2)n[nH]1	?	-19%	16µM*	?
CC1(C)Oc2ccc(C(=O)N3CCCCC3)cc2N(CC(=O)NCc2ccccc2)C1=O	6%	-3%	-11%	5%
CCN(CC)c1ccc(NC(=O)CSc2nc(C)cc(=O)[nH]2)cc1	-1%	-6%	-2%	-10%
Cc1ccc(C(=O)Nc2ccccc2C(=O)NC(C(=O)O)C(C)C)cc1 (stereo not drawn)	?	0%	0%	10µM*
Oc1ccccc1-c1cc(-c2ccccc2)no1	·	3%	1.6µM*	·
CCCS(=O)(=O)c1nc(S(=O)(=O)c2ccc(C)cc2)c(NCCCOC(C)C)s1	14%	·	·	-4%
CCOc1ccc(C2C(C(=O)Nc3ccccc3OC)=C(C)Nc3c(C(=O)Nc4cccc(C)c4)cnn32)cc1 (stereo not drawn)	18%	·	·	7%
Cc1ccc(S(=O)(=O)NNc2ccccc2)c(C)c1	·	?	8.9µM*	·
COc1cccc(NC(=O)c2sc3nc(C)c(C(=O)Nc4ccc(C)cc4C)c(-c4ccccc4Cl)c3c2N)c1	7%	·	·	16%
Cc1onc(-c2ccccc2Cl)c1C(=O)OCn1nnc2ccccc2c1=O	3%	-3%	32µM*	-7%
CCOC(=O)c1[nH]c(C)c(C(=O)NC2CCCC2)c1C	-5%	6%	18µM*	2%
SMILES	p53ts 32C kill	12-hLO inh	HPGD block	p53ts 39C kill
COc1ccc(OC)c(C2CC(=O)N(c3cccc(C)c3)C3=C2C(=O)OC3)c1 (stereo not drawn)	-17%	·	·	10%
Cc1ccccc1Nc1c(-c2c(F)cccc2Cl)nc2ccc(Br)cn12	3%	·	·	-10%
Cc1cc(=O)[nH]c(SCC(=O)Nc2ccc(C(=O)O)cc2)n1	·	1%	22µM*	·
CCCCN(C)CCCNC(=O)Cn1ncc2c3ccccc3n(Cc3ccccc3)c2c1=O	0%	·	·	-13%
Cc1ccc(CSc2nnc(-c3ccc4c(c3)OCO4)o2)cc1	·	-4%	-27%	·
Cc1ccc(C(C2=C(O)CC(C)(C)CC2=O)C2C(=O)CC(C)(C)CC2=O)s1 (stereo not drawn)	·	-15%	3.2µM*	·
Cc1[nH]nc2c1C(Cc1ccccc1)C(C#N)=C(N)O2 (stereo not drawn)	-4%	-2%	?	13%
